The record followed here is the emibetuzumab library of Makowski et al. (2022).

The list shows a part of the results. The true hit rate is not given.

B1: VH:VL chains; a variant is named by its letters at X, in order (parent)
chain 1: QVQLVQSGAEVKKPGASVKVSCKASGYTFTDYXMHWVRQAPGQGLEWMGXVNPNXXXTTYNQKFEGRVTMTTDTSTSTAYMELRSLRSDDTAVYYCARXNXLDXWGQGTTVTVSS
chain 2: DIQMTQSPSSLSASVGDRVTITCSVSSSVSSIYLHWYQQKPGKAPKLLIYSTSNLASGVPSRFSGSGSGTDFTLTISSLQPEDFATYYCQVYSGYPLTFGGGTKVEIK

In this experiment the parent is B1. The experiment can be described thus: yeast display scFab, FACS + sequencing. The note with it: with MET. An outline of the steps: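 Antigen binding was called positive for sequences present in both antigen-positive samples and negative for those present only in the input. These calls came from deep sequencing, in two replicates, of round-3 sorted and input populations from a heavy-chain CDR mutant scFab yeast surface library. The library was first enriched twice magnetically on HGFR-Fc-coated Protein A beads and then by FACS, gating the top 50% antigen-positive cells after 3 h labelling at room temperature with 1 nM HGFR-Fc plus anti-Myc in PBSB with 1% milk.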
As for YAKGDYSV, the antigen binding call is given as “no binding”.

For SETTDSLD, the antigen binding call was “no binding”.

For the variant ARGRGAAD, the antigen binding call is on record as “binds”.

In the case of AAEGDAAD, the antigen binding call is on record as “no binding”.

Take ARGRGAAS: the antigen binding call was “binds”.

As for AGGRGDVD, the antigen binding call was “no binding”.

SGGRTYGV: the antigen binding call was “no binding”.

In the case of VRGGGDWV, the antigen binding call is “no binding”.

In the case of YRGGDDSV, the antigen binding call is “no binding”.

YRGGGDWV: the antigen binding call is listed as “binds”.

In the case of YRGRGDSV, the antigen binding call is given as “binds”.

Take YTETGDSV: the antigen binding call was “no binding”.

On to YEGGGDWV, for which the antigen binding call was “no binding”.

Turning to YRGGGDSV, the antigen binding call was “binds”.

In the case of YTGGGDGV, the antigen binding call was “no binding”.

With SETKGDWA, the antigen binding call is “no binding”.

On to VTTKSDAV, for which the antigen binding call is recorded as “no binding”.

DEKGGSSA: the antigen binding call is reported as “no binding”.

Take DTTRGAVA: the antigen binding call is given as “no binding”.

For the variant YRRGDAWY, the antigen binding call is on record as “binds”.

Take FRRGGAWY: the antigen binding call is “binds”.

With FRAGGAWY, the antigen binding call is on record as “binds”.

For the variant FRKRGAWY, the antigen binding call was “binds”.

With DRRGDAVY, the antigen binding call is “no binding”.

Turning to YAGGGDGA, the antigen binding call was “no binding”.

Take FRRGGAGY: the antigen binding call was “binds”.

As for YRRGGAWY, the antigen binding call was “binds”.

For the variant FRAGGAVY, the antigen binding call is recorded as “binds”.

For FRRRGAWY, the antigen binding call is recorded as “binds”.

As to FRTKAAVY, the antigen binding call is on record as “no binding”.

With FTKGSAGY, the antigen binding call is “no binding”.

For FRGEAVVY, the antigen binding call is listed as “no binding”.

As for VAGGDDGA, the antigen binding call is given as “no binding”.

Regarding FGGENDGD, the antigen binding call is “no binding”.

Consider VRTRGSSS, for which the antigen binding call is “binds”.

As for VRKRGSSS, the antigen binding call is “binds”.

For the variant VGGTSSSS, the antigen binding call was “no binding”.

Take DETGNVWF: the antigen binding call is listed as “no binding”.

With VTGEDDAA, the antigen binding call was “no binding”.

As to DAGGADVA, the antigen binding call is “no binding”.

Turning to YRARSAAD, the antigen binding call is given as “binds”.

Turning to YRARSALD, the antigen binding call was “binds”.

With YAARAALD, the antigen binding call was “no binding”.

Consider YRAGDAAD, for which the antigen binding call is “binds”.

Take YRAGSAAD: the antigen binding call is “binds”.

On to YREGDAAD, for which the antigen binding call is “no binding”.

For DAGGGYSV, the antigen binding call was “no binding”.

In the case of DKEGGSSA, the antigen binding call was “no binding”.

With DKTGNDVV, the antigen binding call was “no binding”.

With AATRNVGV, the antigen binding call is on record as “no binding”.

Turning to YRARSAVD, the antigen binding call is “binds”.

On to YAARAAVD, for which the antigen binding call was “no binding”.

Turning to VGGTSDGV, the antigen binding call was “no binding”.

For DKGRSAGD, the antigen binding call was “no binding”.

As for YKGRDALD, the antigen binding call is “binds”.

YKGRDAGD: the antigen binding call is listed as “binds”.

Regarding YKGRDDVA, the antigen binding call was “no binding”.

YKGRDAWD: the antigen binding call is given as “binds”.

Consider YKGRDASD, for which the antigen binding call is “no binding”.

SGKKAVWV: the antigen binding call is “no binding”.

Consider VEAGDDVY, for which the antigen binding call is on record as “no binding”.

Regarding VTGANDWV, the antigen binding call is “no binding”.

As to SKGRSDVV, the antigen binding call is “no binding”.

As to VTGEDAGA, the antigen binding call is reported as “no binding”.

For the variant YRERGSAV, the antigen binding call is “binds”.

Consider VRERGSAV, for which the antigen binding call is listed as “binds”.

As to DTERGSLV, the antigen binding call is “no binding”.

Turning to VRERGVGV, the antigen binding call is on record as “no binding”.

With FRERGSAV, the antigen binding call is on record as “binds”.

Take YRERGAAV: the antigen binding call is reported as “binds”.

For VRERGDLV, the antigen binding call is recorded as “no binding”.

Consider VTGEADAS, for which the antigen binding call is given as “no binding”.

On to DATGGDVA, for which the antigen binding call is given as “no binding”.

Consider DAGGAAAV, for which the antigen binding call is recorded as “no binding”.

Consider VEEEGDGA, for which the antigen binding call is reported as “no binding”.

As to YKGKGAWY, the antigen binding call is on record as “binds”.

With VKEKGAWY, the antigen binding call is “no binding”.

With YRGKGAWY, the antigen binding call is recorded as “binds”.

Turning to YRGKDAWY, the antigen binding call was “binds”.

For FKGKGAWY, the antigen binding call was “binds”.

For AKGGAAVY, the antigen binding call is listed as “no binding”.

In the case of AETKGALD, the antigen binding call was “no binding”.

Consider SKGKGAWY, for which the antigen binding call is listed as “binds”.

Regarding YRGKGAGY, the antigen binding call was “binds”.

Consider YRGKDAAY, for which the antigen binding call was “binds”.

Take SKAGDAWY: the antigen binding call is “no binding”.

With YRGKDAWS, the antigen binding call was “binds”.

Take YAGKTAWS: the antigen binding call is “no binding”.

As to SEARSDAV, the antigen binding call was “no binding”.

Regarding YRKKGALY, the antigen binding call is reported as “binds”.

With FRRRGSLY, the antigen binding call is “binds”.

In the case of DRAGDDLY, the antigen binding call is listed as “no binding”.

FRAGGSLY: the antigen binding call is “binds”.

With YRRRGSLY, the antigen binding call is reported as “binds”.

For the variant VAGTGDWV, the antigen binding call is reported as “no binding”.

Turning to DKREADGA, the antigen binding call is “no binding”.

Take VEERDAGD: the antigen binding call is listed as “no binding”.

Turning to VTEGDAGA, the antigen binding call is “no binding”.

For SKTRAFVA, the antigen binding call was “no binding”.

In the case of SRGGGVGY, the antigen binding call was “no binding”.

As for SREAAAVY, the antigen binding call is given as “no binding”.

Regarding SRAGGSLY, the antigen binding call is “binds”.

Turning to YRRRGALY, the antigen binding call is listed as “binds”.

As for DAERDSGV, the antigen binding call is “no binding”.

Turning to VRARGAWF, the antigen binding call was “binds”.

In the case of VRTEDDWF, the antigen binding call was “no binding”.

Take VRGGDDWF: the antigen binding call is on record as “no binding”.

As to YRARDDVF, the antigen binding call is “no binding”.

Turning to YRARGAGF, the antigen binding call is “binds”.

Regarding YRARGAWF, the antigen binding call is reported as “binds”.

In the case of YRARSDVF, the antigen binding call was “binds”.

On to YRTGDDVF, for which the antigen binding call was “no binding”.

Regarding SEGADAVA chain 1 G106S, the antigen binding call was “no binding”.

For VETGNDGA, the antigen binding call is “no binding”.

In the case of YRARSAGF, the antigen binding call is “binds”.

VRAGDDVF: the antigen binding call is listed as “no binding”.

Take VRARGAGF: the antigen binding call is recorded as “binds”.

Consider VGTKGAGF, for which the antigen binding call is “no binding”.

Take YRARSAGF chain 1 G108D: the antigen binding call is reported as “no binding”.

Take DEKKADWA: the antigen binding call is recorded as “no binding”.

On to SEEGTDGV, for which the antigen binding call was “no binding”.

Consider YKTESYWY, for which the antigen binding call is given as “no binding”.

Regarding YKGRGYSY, the antigen binding call is reported as “no binding”.

Regarding YKGRGYWY, the antigen binding call is given as “binds”.

Take YRGRGSWY: the antigen binding call is “binds”.

Turning to YRGRGYWY, the antigen binding call was “binds”.

Regarding YTEETDGF, the antigen binding call is “no binding”.

Turning to SEARSYAV, the antigen binding call is reported as “no binding”.

For the variant SKGTDDWV, the antigen binding call is listed as “no binding”.

On to SAEEDDVY, for which the antigen binding call is recorded as “no binding”.

For the variant VTGEDDGS, the antigen binding call is recorded as “no binding”.

YRGKGAGF: the antigen binding call is reported as “binds”.

Turning to YRGADFGF, the antigen binding call is listed as “no binding”.

In the case of YRGASSGF, the antigen binding call is given as “binds”.

On to YRGGSAGF, for which the antigen binding call is on record as “binds”.

Turning to YRTGTAGF, the antigen binding call is given as “binds”.

Take YRGGTFGF: the antigen binding call is on record as “no binding”.
